{"source": "PubChem BioAssay (EPA / NIEHS)", "note": "“And” between values parts separate entries of the source, which are not always exact repeats. Identical values can stand only once. Records with an inconclusive call do not appear. The source made the active and inactive calls. How the source made its calls: active means hit-call score of the fitted dose curve at least 0.9, where 1 is the maximum; inconclusive means response in the unintended direction; inactive means score below 0.9."}
{"assay": "CCTE_Mundy_HCI_hNP1_Pro_ResponderAvgInten: CCTE's Proliferation Assay in human neuroprogenitor cells, Mundy Lab (AID 2284224)", "protocol": "CCTE_Mundy_HCI_hNP1_Pro is a multiplexed, cell-based-readout assay that uses neural stem cells derived from a neuroepithelial cell lineage of WA09 embryonic cells with measurements taken at 26.25 hours after chemical dosing in a microplate: 96-well plate.CCTE_Mundy_HCI_hNP1_Pro_ResponderAvgInten is one of three components of the CCTE_Mundy_HCI_hNP1_Pro assay. It measures proliferation related to percentage of BrdU positive cells using High Content Imaging of fluorescently labelled markers.Data from the assay component CCTE_Mundy_HCI_hNP1_Pro_ResponderAvgInten was analyzed at the endpoint CCTE_Mundy_HCI_hNP1_Pro_ResponderAvgInten in the positive analysis fitting direction relative to DMSO as the negative control and baseline of activity. Using a type of growth reporter, loss -of-signal activity can be used to understand viability effects.\nHuman neural progenitor cells (hNP1) were obtained as cryopreserved cells from ArunA Biomedical, Athens Georgia. Cells are plated on pre-coated poly-L-ornithine/laminin clear bottom and opaque 96 well plates (day 0). Plates are placed in a 37 °C, 5% CO2 incubator for 40 to 44 hours at which time plates are removed from the incubator and 10 uL of a freshly made chemical solution is added to each well. Twenty hours after the addition of the chemicals, the clear plates are removed from the incubator and 11 uL of a BrdU solution is added to each well. The plates are returned to the incubator for four hours. After four hours, the plates are fixed with a 4% paraformaldehyde solution."}
{"compound": "CCCCC(CC)COC(=O)c1ccccc1C(=O)OCC(CC)CCCC", "note": "(stereo not given)", "AC50": "9.27 µM (active) and 3.62 µM (active)"}
{"compound": "CCOC(=O)CC(SP(=S)(OC)OC)C(=O)OCC", "note": "(stereo not given)", "outcome": "inactive"}
{"compound": "N#Cc1nn(-c2c(Cl)cc(C(F)(F)F)cc2Cl)c(N)c1S(=O)C(F)(F)F", "note": "(stereo not given)", "outcome": "inactive"}
{"compound": "Cc1ccc(-c2c(Cl)nc(C#N)n2S(=O)(=O)N(C)C)cc1", "AC50": "50 µM (active)"}
{"compound": "C=CC1(C)OC(=O)N(c2cc(Cl)cc(Cl)c2)C1=O", "note": "(stereo not given)", "outcome": "inactive"}
{"compound": "CC(C)(C)c1ccc(CSc2cnn(C(C)(C)C)c(=O)c2Cl)cc1", "AC50": "4.85 µM (active)"}
{"compound": "CN(C)C(=S)SSC(=S)N(C)C", "AC50": "0.0771 µM (active)"}
{"compound": "C=CCC1=C(C)[C@@H](OC(=O)[C@@H]2[C@@H](C=C(C)C)C2(C)C)CC1=O", "outcome": "inactive"}
{"compound": "COC(=O)N(OC)c1ccccc1COc1ccn(-c2ccc(Cl)cc2)n1", "AC50": "81.5 µM (active)"}
{"compound": "CCOc1cc(Oc2ccc(C(F)(F)F)cc2Cl)ccc1[N+](=O)[O-]", "AC50": "10.9 µM (active)"}
